This is a sample that favours compounds with a hit; in the whole collection about 4% have one here.
HSV replic up – increases HSV replication in cells. HSV replication augmentation in cells, fold increase. maximum fold increase. 220,000 compounds, 0.005% hits; in the data active = maximum fold increase above about 1.5; tested in PC3 cells
ROMK mod – human ROMK K+ channel modulation, primary screen; P48048; Tet-inducible ROMK, thallium flux fluorescence; actives lie on both sides; B-score at 10 µM; 130,000 compounds, 2% hits; AID 1918;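 active = signal ratio slope over the read window, or its plate-corrected B-score, at least 3 SD from the plate mean, either direction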;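 note: B-score of the F/F0 ratio slope over 7 to 12 s after thallium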
Target sequence (P48048 whole entry, looked up): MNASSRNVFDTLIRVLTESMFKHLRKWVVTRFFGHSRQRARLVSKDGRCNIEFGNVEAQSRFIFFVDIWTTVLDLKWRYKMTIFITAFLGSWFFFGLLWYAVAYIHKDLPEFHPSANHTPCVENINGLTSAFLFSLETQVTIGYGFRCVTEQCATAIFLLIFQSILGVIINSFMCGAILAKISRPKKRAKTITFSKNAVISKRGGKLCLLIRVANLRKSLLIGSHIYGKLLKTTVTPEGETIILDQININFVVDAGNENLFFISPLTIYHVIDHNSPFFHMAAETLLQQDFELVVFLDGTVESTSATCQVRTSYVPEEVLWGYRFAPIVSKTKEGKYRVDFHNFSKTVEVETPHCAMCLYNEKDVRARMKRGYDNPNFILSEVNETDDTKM
Arbovirus anti – antivirals against arbovirus infection. 200,000 compounds, 0.37% hits. inhibition, % at 10 µM. arbovirus infection cell-based antiviral screen; in the data active = inhibition above about 30%
Measles CPE – protection of cells from measles virus; Measles virus-infected cells, CPE protection, absorbance; protection (pct of control), % at 4 µM; 140,000 compounds, 1.5% hits; AID 841; in the data active = protection mostly above about 24%, no sharp cut-off; inactive = mostly below about 26%
Cl transport mod – KCC2 (human) Cl- transport modulation | Q9H2X9 | B-score of Tl+ flux slope (higher = more flux/activation; lower = inhibition) at 10 µM | KCC2 cells, thallium flux FluoZin-2 fluorescence | 190,000 compounds, 2.2% hits;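 active = thallium flux slope and its plate-corrected score both differing from the plate sample mean at a set confidence after two filtering rounds, in either direction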;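 note: slope of fluorescence scaled to starting intensity during 10 to 20 s after thallium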
A number is an active result; - = inactive; . = not tested or not shown; ! = not confirmed by another sample.

SMILES	HSV replic up	ROMK mod	Arbovirus anti	Measles CPE	Cl transport mod
CCOC(=O)c1c(C)n(C)c2cc(Br)c(OC)cc12	-	-	-	.	-
Cc1cccc(NC(=S)NCCN2CCOCC2)c1C	-	-	-	39	-
Cc1cc(Nc2cccc(Cl)c2)n2ncnc2n1	.	-	-	29	-
COCCCn1c2nc3ccccc3nc2c2c(=O)n(Cc3ccc(Cl)cc3)cnc21	-	-	-	-	-
Brc1ccccc1-c1nnc(SCc2nc3ccccc3s2)o1	-	-	34.0	-	-
COc1cc([N+](=O)[O-])c2ncsc2c1	-	-	-	17	.
CC1=NN(C(N)=S)C(=O)C1N=Nc1ccc(C)cc1C (centres undefined)	.	-	-	-	20.8
Cc1ccc(C)c(NC(=S)NCCN2CCOCC2)c1	-	.	.	.	-
CN(C)C(=O)CSc1cccc2cccnc12	-	.	-	-	8.14
CCN1CC2([N+](=O)[O-])C=CC(=O)C([N+](=O)[O-])(C1)C2CC(=O)c1ccccc1 (centres undefined)	-	-	-	27	-
O=c1cc(-c2ccccc2)nc(SCc2ccccc2F)[nH]1	-	-	-	.	-
CC(C)CNC(=O)N1c2ccccc2Sc2ccccc21	-	.	.	.	-
COc1ccc(CCNC(=O)Cn2cnc3scc(-c4ccccc4)c3c2=O)cc1OC	-	-	-	.	-
COc1cccc(C(=O)Nc2cccc(C(=O)NC3=NN(c4c(Cl)cc(Cl)cc4Cl)C(=O)C3)c2)c1	-	.	34.4	-	.
CC(=O)Nc1cccc(Oc2ncnc3scc(-c4ccc(C(C)C)cc4)c23)c1	-	-	-	59.9	-
CC(=O)Nc1c(I)c(NC(C)=O)c(I)c(C(=O)O)c1I	-	.	-	-	10!
COCCOC(=O)c1c(C)oc2ccc(NS(=O)(=O)c3ccccc3)cc12	-	.	-	-	-
CCOc1ccc(/C(C)=N/N2C(=O)C(CC(=O)Nc3ccc(OC)cc3[N+](=O)[O-])SC2=Nc2cccc(C)c2C)cc1 (centres undefined)	-	-	-	-	-
CCc1cc(C(=O)O)c(NC(=O)c2cc(OC)c(OC)c(OC)c2)s1	-	-	76	.	-
Cc1ccc2nc(-c3cccs3)oc(=O)c2c1	-	-	-	.	-
CCOC(=O)c1[nH]c2ccccc2c1NC(=O)c1ccc(S(=O)(=O)N2CCCC2)cc1	.	-	-	21.1	-
O=C(CCl)Nc1ccccc1Sc1ccccc1	-	-	-	45.7	-
O=C(CSCc1ccccc1)Nc1cccc(C(=O)Nc2ccccc2C(=O)O)c1	-	.	31.2	-	.
Cc1ccc(/C=C2/NC(=O)N(c3ccccc3)C2=O)o1	-	.	-	-	-
CN(C)S(=O)(=O)c1ccc(C(=O)OCCn2cnc3c2c(=O)n(C)c(=O)n3C)cc1	-	-	-	.	-
SMILES	HSV replic up	ROMK mod	Arbovirus anti	Measles CPE	Cl transport mod
Cc1ccc(NC(=O)Nc2ccc(F)cc2)cc1Cl	-	-	-	.	-
Cc1ccc(CNC(=O)CCC2CCCN(Cc3cccc4cccnc34)C2)o1 (centres undefined)	-	-	-	.	-
O=[N+]([O-])c1ccc(CSc2nc3ccccc3o2)cc1	-	-	-	-	-
O=C(NCCNCCO)C1(C(F)(F)F)C/C(=C\CCO)CCCO1 (centres undefined)	-	.	.	.	.
O=C(Nc1nc(-c2ccccc2)cs1)Nc1ccc(F)cc1F	-	-	-	.	-
COc1cc(NC(=O)Cc2cccs2)ccc1-n1cnnn1	-	.	-	29.0	-
Cc1cccc(NC(=O)CCCn2c(=S)[nH]c3ccccc3c2=O)c1	-	-	-	.	-
CCOC(=O)c1ccc(NC(=O)CC2S/C(=N/N=C/c3c[nH]c4ccccc34)NC2=O)cc1 (centres undefined)	-	-	31	28	-
CCCCN(CC)c1nc(N)c2c(N)nc(OCC)cc2c1C#N	-	-	-	-	.
O=C(O)CSc1ncnc2sc(-c3ccccc3)cc12	-	-	-	.	-
Cn1c2ccccc2c2c(C(=O)NCc3ccco3)cn(C3CCCCC3)c(=O)c21	-	-	-	42.3	.
COc1cc(/C=C/C(=O)O)ccc1O	-	.	.	.	.
COc1ccc(/C=C2\N=C(SC)NC2=O)cc1	-	-	-	-	16
CCOc1cc(/C=C2/SC(=S)NC2=O)ccc1OC(=O)c1ccco1	4.61	-	-	.	-
CC(=O)Nc1ccc(-c2csc(NC(=O)C3CCN(S(=O)(=O)c4cccs4)CC3)n2)cc1	-	.	-	67.9	-
O=C(CN1C(=O)CSC1=O)Nc1ccc(C(=O)O)cc1	-	-	-	102	.
Cn1c(=O)n(-c2ccccc2)c(=O)c2c3c(sc21)COC(C)(C)C3	-	-	-	18	.
Cc1nn(-c2ccccc2)c(Cl)c1/C=N/Nc1ccc(Cl)c(C(=O)O)c1	-	-	88.7	-	-
